SMILES strings stand for the structures. Values joined by “and” are separate entries in the source; they are usually repeats but may differ in a detail not shown here. Equal entries are not always repeated. The whole screen tested about 1,900 compounds, of which about 15 (0.8%) were called active. The list comes from a sample in which actives are over-represented; it also holds similar structures and randomly drawn compounds. A number with no mark means an inactive call.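 The calls were made as follows: active = every replicate shows at least 50% inhibition; inconclusive = mean inhibition at least 50% but some replicate below; inactive = the rest.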

The target in this experiment is DNA repair protein RAD52 homolog (Homo sapiens) (UniProt P43351). Description: RAD52 ssDNA annealing inhibitors, primary screen, biochemical, FRET, single point (AID 651660).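 Also: 0% = median of neutral control wells and 100% = median of positive control wells.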 The settings on record: Recombinant RAD52 ssDNA annealing, FRET fluorescence, 30 min; at 18.7 µM; stronger effect = higher value.
Chain of DNA repair protein RAD52 homolog (Homo sapiens) (P43351 whole entry, looked up): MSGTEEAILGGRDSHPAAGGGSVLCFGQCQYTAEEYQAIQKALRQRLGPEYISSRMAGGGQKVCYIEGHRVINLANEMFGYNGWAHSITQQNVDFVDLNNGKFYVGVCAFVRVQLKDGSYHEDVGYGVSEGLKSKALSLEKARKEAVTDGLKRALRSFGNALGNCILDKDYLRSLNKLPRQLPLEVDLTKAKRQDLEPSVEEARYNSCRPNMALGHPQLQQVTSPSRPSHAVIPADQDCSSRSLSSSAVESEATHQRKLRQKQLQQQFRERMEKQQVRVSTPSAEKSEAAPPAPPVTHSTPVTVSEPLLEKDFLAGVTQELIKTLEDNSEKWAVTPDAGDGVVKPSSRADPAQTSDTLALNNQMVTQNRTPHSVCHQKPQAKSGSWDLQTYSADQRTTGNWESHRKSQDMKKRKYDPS
As for `OC12CCCCC1C(c1ccc3c(c1)OCO3)N(Cc1cccc(F)c1)CC2` (stereo unspecified), the inhibition was -0.832%.
The figure for `C[C@H](NC(=O)OC(C)(C)C)C(=O)NCC1CCC(C(=O)O)CC1` (stereo partly specified) is -0.108%; for `CC1(C)CC(=O)C2=C(C1)c1c(ccc3ccccc13)NC2c1ccco1` (stereo unspecified) it is -27.1%.
For `COc1ccc(-c2noc(CCc3ccccc3)n2)cc1`, the inhibition is -6.01%.
As to `COc1ccc(-c2nc(C)c(C(C)=O)n2O)cc1OC`, the inhibition is -4.44%.
For `O=C(CSCc1ccccc1)NCCCN1CCOCC1`, the inhibition was 7.56%.
Take `COCCNC(=O)CSc1ccc(Cl)cc1`: the inhibition is -17.2%.
For the compound `CCC(C)NCCOCCOc1ccc(Cl)cc1Br` (stereo unspecified), the inhibition was 9.51%.
The figure for `CN1CC2CCCC3(C1)C(=O)NC1(CCCCC1)N=C23` (stereo unspecified) is -2.27%.
With `CC1(C)CC(=O)c2cn3c(nc2C1)nc1ccccc13`, the inhibition was -4.04%.
In the case of `S=C(NCCOCCOCCNC(=S)Nc1ccccc1)Nc1ccccc1`, the inhibition was 4.23%.
As to `CN(C)CCOC(c1ccccc1)c1ccccc1` (tested in a mixture with another compound), the inhibition is 0.693%.
With `CC(C)CC(NC(=O)c1cccc(Cl)c1)C(=O)O` (stereo unspecified), the inhibition is -8.58%.
In the case of `COc1ccc(-c2noc(-c3ccccc3-c3ccccc3)n2)cc1`, the inhibition is 2.09%.
In the case of `CC1(C)OC2OC(C(=O)N/N=C/c3ccccc3F)C3OC(C)(C)OC3C2O1` (stereo unspecified), the inhibition is -8.91%.
As to `Cc1ccc(C2CC(=O)C(C=NCCN3CCN(CC(=O)Nc4cc(C)cc(C)c4)CC3)=C(O)C2)cc1` (stereo unspecified), the inhibition is -3.07%.
Consider `COc1ccc(N2C(=O)[C@@H]3Cc4ccccc4CN3C2=O)cc1`, for which the inhibition was -7.83%.
The figure for `COc1cccc(=O)c2c(C)n(CC(=O)c3ccccc3)c(C)c12` is -138%; for `Nc1c2c(nc3ccccc13)CCCC2` it is 18.1%; for `COc1ccc(S(=O)(=O)N2CCN(C(=O)COc3ccc4c(C)cc(=O)oc4c3)CC2)cc1` it is -4%.
Take `O=C(CCCn1c(=O)oc2ccccc21)N1CCN(c2ccc(F)cc2)CC1`: the inhibition is -3.01%.
On to `C1CCC(C(CC2CCCCN2)C2CCCCC2)CC1` (stereo unspecified), for which the inhibition was 62.5% (active).
With `CC(CN1c2ccccc2Sc2ccccc21)N(C)C` (stereo unspecified), the inhibition was 7.73%.
The figure for `CCc1oc2ccccc2c1C(=O)c1cc(Br)c(O)c(Br)c1` is -13.4%; for `Cc1oc2c(CN3CCCC3)c(O)ccc2c(=O)c1-c1ccc(Cl)cc1` it is 2.93%.
For `CCOc1ccc(NC2OC(C)C(O)C(O)C2O)c([N+](=O)[O-])c1` (stereo unspecified), the inhibition was -2.79%.
`CC(=O)N1CC2(C)CN(C(C)=O)CC(C)(C1)C2`: the inhibition is -4.54%.
For the compound `O=[N+]([O-])c1cc(/C=N/n2cnnc2)ccc1N1CCCC1`, the inhibition is -0.23%.
For the compound `CC12CN3CC(C)(CN(C1)C3c1ccc(Br)cc1O)C2` (stereo unspecified), the inhibition is -9.4%.
On to `Cc1ccc2[nH]c(=O)c(Cc3ccccc3)c(O)c2c1`, for which the inhibition was -9.59%.
In the case of `CCOC(=O)c1cc2c(nc1N)CC(C)(CC)OC2` (stereo unspecified), the inhibition is -11.6%.
As to `COc1cccc(CN2C(=O)N(C(C)C)C(N(O)C(=O)NC(C)C)C2(C)C)c1OC` (stereo unspecified), the inhibition was 2.14%.
`Cc1nc(NCc2ccco2)c(C#N)c2c1COC(C)(C)C2`: the inhibition is -36.8%.
With `O=C(O)c1ccc(-c2ccc(O)c(F)c2)cc1` the figure was -3.36%; with `OCCOCCN1CCN(C(c2ccccc2)c2ccc(Cl)cc2)CC1` (stereo unspecified), 7.68%.
Turning to `O=C(COc1ccccc1)Nc1ccc2c(c1)C(=O)N(CC1CCCO1)C2=O` (stereo unspecified), the inhibition is -9.17%.
With `CC(OC(=O)c1cc(=O)[nH]c2ccccc12)C(=O)c1ccccc1` (stereo unspecified) the figure was 1.44%; with `CC(=O)C1=C(O)C(=O)N(Cc2cccnc2)C1c1ccc(C(C)C)cc1` (stereo unspecified), 0.222%.
For the compound `CC(C)COCC1CC2(CC(C)(c3csc(N)n3)OC2=O)C(=O)O1` (stereo unspecified), the inhibition was -11.3%.
With `OCCN(Cc1nc(-c2ccc3c(c2)OCO3)no1)Cc1cccs1` the figure was 2.4%; with `O=C(N/C(=C/C=C\c1ccccc1)C(=O)N1CCOCC1)c1ccc(Br)cc1`, 8.04%; with `COC(=O)c1cc(OC)c(OC)c(OC)c1[N+](=O)[O-]`, -11.8%.
For the compound `CCCCOc1cc(C(=O)NCCN(CC)CC)c2ccccc2n1`, the inhibition was 8.91% and -1.38%.
For `CN1CCc2c(n(CC(O)CN(CCO)CCO)c3ccccc23)C1=O` (stereo unspecified), the inhibition is 11.3%.
The figure for `CCC1CCc2c(sc(NC(=O)c3cccnc3)c2C(N)=O)C1` (stereo unspecified) is -5.46%; for `CC1=C/C(=N\N=C2\NC(=O)C(CC(=O)Nc3ccccc3F)S2)CC(C)(C)C1` (stereo unspecified) it is -3.25%.
With `COc1cccc2c1C(=O)O/C2=C/c1ccc2c(c1)OCO2` the figure was -3.05%; with `c1ccc(Nc2cccc3c(Nc4ccccc4)cccc23)cc1`, 51.9% (active); with `CSc1cccc(NC(=O)/C=C/c2ccccc2)c1`, 5.27%.
As for `CCN(Cc1ccncc1)Cc1nc(Cc2ccccc2Cl)no1`, the inhibition is -13.8%.
Take `COCCCNc1nc2c([nH]1)c(=O)[nH]c(=O)n2C`: the inhibition was -1.14%.
As to `CC1CCN(CCOCCOc2ccccc2Br)CC1`, the inhibition is -6.71%.
Turning to `CCn1c(O)c(/C=C2\C=Nc3ccccc32)sc1=O`, the inhibition is 8.58%.
In the case of `CC(C)c1ccc(NC(=O)CNS(=O)(=O)c2ccc(F)cc2)cc1`, the inhibition was 3.93%.
The figure for `O=C(O)c1ccccc1Nc1cccc(C(F)(F)F)c1` is -6.2%.
With `CSCC[C@H](NC(=O)NC1CCCC1)C(=O)O` the figure was -5.4%; with `COc1cc(COc2ccc3c(C)c(Cc4ccccc4)c(=O)oc3c2)cc(OC)c1OC`, -0.647%.
For `CC(C)OC(=O)C1C2C=CC3(CN(CC4CCCO4)C(=O)C13)O2` (stereo unspecified), the inhibition is -7.36%.
With `O=C(Nc1nc2ccccc2s1)c1ccc(F)cc1` the figure was 4.49%; with `O=C(NCCc1ccccc1)C1CCN(C2CCN(Cc3ccco3)CC2)CC1`, -15.9%; with `COc1ccc2c(=O)c(-c3cnn(-c4ccccc4)c3)c(C)oc2c1`, -8.23%.

One may read the inhibition as the change of the read-out against control, counted positive when it falls.

Source of the values: PubChem BioAssay AID651660 (Broad Institute, 2012).
